# GoLoco inh red: blocks human Gai1 binding to RGS12 GoLoco peptide, red readout; P63096; Gai1:RGS12 GoLoco peptide FP, rhodamine, 10 min; Potency, µM (highest dose often 61.6 µM), without a hit: at the highest dose activity, negative = inhibition, hits mostly inhibitors; hit rate 0.44% among 230,000; active means well fitted inhibition curve with a large enough effect, not every such curve was filed as active; inactive means no such curve, though single readings can be large or run the other way; further: on the % scale 0 is the no-effect control and ±100 the full control effect; nearly all actives have a fitted effect of over 30% in size
# TRb SRC2 PPI: inhibitors of human thyroid hormone receptor beta-SRC2 interaction. P10828. TRbeta-SRC2 peptide binding, fluorescence polarization; receptor liganded with 1 µM T3. Potency, µM (doses to about 106 µM), for inactives: top-dose activity change, negative = inhibition, actives largely listed as inhibitors. hit rate 0.065% among 280,000;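 further: plate controls were bound peptide for no effect and peptide without receptor for full effect; nearly all actives have a fitted effect of over 50% in size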
#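 Quantitative HTS by FP: 0.6 uM TRb LBD, 20 nM labeled SRC2 20-mer, 1 uM T3, 5% DMSO; 5 hr ambient incubation; % activity per concentration and potencies from concentration series.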
# BLM inh: inhibitors of human Bloom syndrome helicase BLM; P54132; Potency, µM (highest dose often 56.1 µM), inactives show at the highest dose activity change, negative = inhibition, usual class: inhibitors; recombinant BLM DNA unwinding, fluorescence dequenching; hit rate 0.2% among 350,000; AID 2528;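 further: plate controls were vehicle for no effect and no enzyme for full effect; nearly all actives have a fitted effect of over 35% in size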
# RECQ1 inh-1: blocks DNA unwinding by human RECQ1; RECQ1 DNA unwinding, red fluorescence kinetic read; Potency, µM (doses to about 57.3 µM), for the others: at the top dose activity, negative = inhibition, most hits filed as inhibitors; hit rate 0.54% among 240,000;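 further: plate controls were vehicle for no effect and no enzyme for full effect; nearly all actives have a fitted effect of over 30% in size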
#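 RECQ1T1 50 nM; forked duplex (20 bp + 30-nt ss tails) 200 nM, ATP 2 mM final; pH 8.0, 2 mM MgCl2, 2.5 ug/ml poly(dI-dC); 15 min compound preincubation; discontinuous kinetic read over 2 h at RT.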
# ERG-DNA inh: inhibitors of human ERG Ets domain-DNA interaction | P11308 | fluorescence polarization, His-ERG Ets domain / labelled DNA | Potency, µM (titrated, usually from 76.9 µM), for inactives: at the highest dose FP activity, negative = inhibition, actives largely listed as inhibitors | hit rate 0.028% among 370,000 | AID 624246; active means well fitted inhibition curve with a large enough effect in the polarisation, with a control signal flat; inconclusive means small, poorly fitted or top-dose-only effect, or effect the other way, or a change in a side signal; inactive means no such curve, though single readings can be large or run the other way; the % refers to the polarisation;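 further: polarization taken with two DNA probes labelled with fluorescein and Texas red; % of control where 0% means no effect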
# Target sequence (P11308 whole entry, looked up, the tested form may be a part): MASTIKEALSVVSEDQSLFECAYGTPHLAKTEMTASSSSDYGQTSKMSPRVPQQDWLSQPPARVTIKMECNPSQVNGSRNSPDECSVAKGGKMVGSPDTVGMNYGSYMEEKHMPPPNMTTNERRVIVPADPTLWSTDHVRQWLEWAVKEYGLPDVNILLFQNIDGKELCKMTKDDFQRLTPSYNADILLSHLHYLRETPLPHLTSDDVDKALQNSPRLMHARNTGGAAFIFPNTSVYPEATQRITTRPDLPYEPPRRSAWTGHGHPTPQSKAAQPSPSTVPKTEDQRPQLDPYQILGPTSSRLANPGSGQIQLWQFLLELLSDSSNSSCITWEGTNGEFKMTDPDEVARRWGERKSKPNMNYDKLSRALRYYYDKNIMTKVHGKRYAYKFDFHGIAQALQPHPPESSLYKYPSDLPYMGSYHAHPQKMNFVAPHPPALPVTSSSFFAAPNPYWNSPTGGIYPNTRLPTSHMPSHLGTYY
#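 His-tagged ERG Ets domain (1 uM in the protein solution; 300mM KCl, 50mM Tris-HCl, 1mM EDTA, 1mM DTT, pH 7.5) received compound, then a probe mix of 5 nM fluorescein-DNA and 100nM Texas-615-DNA. Fluorescence polarization was read for both dyes.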
# TR SRC2 fluor cs: counter-screen for TRb-SRC2 inhibitors: fluorescence interference; TRb/SRC2 Texas Red total fluorescence interference; Potency, µM (titrated, usually from 106 µM), for inactives: top-dose fluorescence change, negative = quenching; hit rate 0.29% among 280,000; AID 1479; active means well fitted curve in either direction with a large enough effect; inconclusive means small, poorly fitted or top-dose-only effect; further: on the % scale 0 is the no-effect control and ±100 the full control effect
#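 Human TRb ligand-binding domain at 0.6 uM with 20 nM Texas Red SRC2 peptide in Tris buffer containing 1 uM T3 and 5% DMSO, incubated with compound 5 h at ambient temperature. Total fluorescence (555/632 nm) calculated as parallel + 2 × perpendicular.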
# RECQ1 conf: confirmation of human RECQ1 helicase inhibitors; Potency, µM (top dose mostly 229 µM), for inactives: top-dose activity change, negative = inhibition, hits mostly inhibitors; shares compounds with RECQ1 inh-1; RECQ1 helicase DNA unwinding, fluorescence; AID 2708; hit rate 28% among 610; further: on the % scale 0 is the no-effect control and ±100 the full control effect; nearly all actives have a fitted effect of over 45% in size
# RECQ1 ADP FP: ADP displacement flagged in RECQ1 inhibitor counter-screen; shares compounds with RECQ1 inh-1; ADP fluorescence polarization displacement counterscreen; Potency, µM (series often up to 228 µM), for the others: at the highest dose activity change, negative = inhibition, most hits filed as inhibitors; hit rate 27% among 530; further: on the % scale 0 is the no-effect control and ±100 the full control effect; nearly all actives have a fitted effect of over 45% in size
# RECQ1 inh-2: RECQ1 helicase inhibition confirmed, round 2; shares compounds with RECQ1 inh-1; recombinant RECQ1 DNA unwinding, red fluorescence; Potency, µM (top dose mostly 119 µM), for inactives: at the top dose activity, negative = inhibition, usual class: inhibitors; hit rate 15% among 1,100; further: on the % scale 0 is the no-effect control and ±100 the full control effect; nearly all actives have a fitted effect of over 50% in size
# The depositor's hits bear a star; i = inactive; ? = inconclusive; / = not tested or not shown; ! = not confirmed by another sample; [ ] = remark or other dose. Sampled rows, rich in hits. Any-hit rate of the full collection: about 0.71%. Unless noted, the call rests on the fitted dose curve; in most records, active means well fitted curve in the direction sought with a large enough effect; inconclusive means small, poorly fitted or top-dose-only effect, or another doubt; inactive means no such curve, though single readings can be large; an effect the other way counts as inactive or inconclusive. Potency means the concentration at half of the fitted maximal effect.
SMILES,GoLoco inh red,TRb SRC2 PPI,BLM inh,RECQ1 inh-1,ERG-DNA inh,TR SRC2 fluor cs,RECQ1 conf,RECQ1 inh-2,others
O=C1NN(c2ccccc2)C(=O)/C1=C/c1ccc(-c2ccc(C(=O)O)cc2)o1,/,/,-7%,/,-2%,/,/,/,
COc1ccc(NS(=O)(=O)c2cccc(NC(=O)c3ccc(S(=O)(=O)N4CCCCCC4)cc3)c2)cc1,8%,5%,-3%,-14%,-4%,0%,-2%,/,RECQ1 ADP FP=4%
CCN1CCN(C(=O)Cn2c(-c3cccs3)cc3ccccc32)CC1,/,3%,-4%,/,-3%,6%,/,/,
Cc1cc(=O)c2c(O)c3c(O)cc(O)c4c5c(O)cc(O)c6c(O)c7c(=O)cc(C)c8c1c2c(c34)c(c65)c78,4.5µM*,13µM*,20µM*,0.56µM*,/,14µM*[fluorescent],?,/,RECQ1 ADP FP=0.14µM*
COc1ccc(-n2c(O)c(/C=N/Nc3nc(C)cc(C)n3)c3ccccc3c2=O)cc1OC,16%,9%,-25%,-13%,1%,-4%,/,/,
COC(=O)C1C[C@@H]2C3=C(C(=O)[C@@](C)(NC(=O)c4ccccc4)C3[C@H](C(=O)OC)C1)[C@H](C)n1c(=O)n(-c3ccccc3)c(=O)n12 (some centres not stated),/,-7%,-11%,1%,/,0%,/,/,
Cc1cc2nc3c(=O)[nH]c(=O)nc-3n(CC(O)C(O)C(O)CO)c2cc1C (configuration not stated),14µM*,-1%,-5%,35µM*!,/,-4%,112µM*,/,RECQ1 ADP FP=45µM*
CCCCC1=CC2=CC(=O)C(C)(OC(=O)CC)C(=O)C2=CN1Cc1ccco1 (configuration not stated),5%[14.2 µM],3%[11.2 µM],-6%[12.4 µM],?,20%,0%[11.2 µM],/,-11%,
CCc1ccc2[nH]c(=O)c(CN(Cc3ccccc3)Cc3nnnn3Cc3ccco3)cc2c1,-5%,5%,-29%,32µM*,-3%,-3%,/,-17%,
Cc1cccn2c(=O)c3cc(C#N)c(=NC(=O)c4ccco4)n(Cc4ccco4)c3nc12,11%,-4%,?,-8%,11%,-2%,/,/,
CC1(OC(=O)c2cccs2)C(=O)C=C2C=C3CCCN3C=C2C1=O (configuration not stated),-16%[14.2 µM],0%[11.2 µM],22µM*,25µM*,-20%,-3%[11.2 µM],35µM*,?,RECQ1 ADP FP=35µM*
CCOC(=O)N/N=C/c1ccccc1-c1cc(OC)ccc1OC,1%,-8%,-3%,-8%,/,-1%,/,/,
Cc1ccc(CNC(=O)c2c(-c3ccccc3Cl)noc2C)cc1,/,/,-4%,/,7%,/,/,/,
CC(C)(C)c1ccc(OCC(=O)O)c(Cl)c1,-6%[14.2 µM],/,/,/,/,/,/,/,
O=S(=O)(c1ccccc1)n1c(C(O)c2ccccn2)cc2ccccc21 (configuration not stated),3%,-1%,-2%,?,-1%,1%,/,-13%,
COC(=O)CCCC1=CC2=CC(=O)C(C)(OC(=O)c3cccs3)C(=O)C2=CN1Cc1ccco1 (configuration not stated),1%[14.2 µM],-2%[11.2 µM],-10%[12.4 µM],?,-3%,0%[11.2 µM],/,9%,
Cc1ccc2oc(=O)c3c4cc(O)c(O)cc4oc3c2c1,1%,10%,-5%,-10%,/,-10%,/,/,
O=C=NCCCCCCN=C=O,/,-1%[201 µM],/,/,/,-4%[201 µM],/,/,
CN(C)C(=O)c1cn(CCC#N)nc1-c1ccc2ccccc2c1,/,/,2%,/,4%,/,/,/,
CCc1ccc(CNC(=O)Cc2ccc(NC(=O)N3CCSc4ncccc43)cc2)cc1,/,-7%,-1%,/,-3%,-1%,/,/,
CC[C@H](C)[C@H](N)C(=O)N[C@H](C(=O)N[C@@H](CO)C(=O)N[C@@H](C)C(=O)N[C@H](C(=O)N[C@H](C(=O)NCC(=O)N[C@H](C(=O)N[C@@H](CC(C)C)C(=O)O)[C@@H](C)CC)C(C)C)C(C)C)[C@@H](C)CC,/,-6%,-1%,-2%,/,-1%,/,/,
O=C(NCCCO)c1ccc2nc(-c3ccco3)c(-c3ccco3)nc2c1,-21%,21%,-30%,?,11%,?,/,-10%,
CSCC[C@H](NC(=O)[C@H](CO)NC(=O)[C@H](Cc1ccc(O)cc1)NC(=O)[C@@H](N)CO)C(=O)N[C@@H](CCC(=O)O)C(=O)N[C@@H](Cc1cnc[nH]1)C(=O)N[C@@H](Cc1ccccc1)C(=O)N[C@@H](CCCNC(=N)N)C(=O)N[C@@H](Cc1c[nH]c2ccccc12)C(=O)NCC(=O)N[C@@H](CCCCN)C(=O)N1CCC[C@H]1C(=O)N[C@H](C(=O)NCC(=O)N[C@@H](CCCCN)C(=O)N[C@@H](CCCCN)C(=O)N[C@@H](CCCNC(=N)N)C(=O)N[C@@H](CCCNC(=N)N)C(=O)N1CCC[C@H]1C(=O)N[C@H](C(=O)N[C@@H](CCCCN)C(=O)N[C@H](C(=O)N[C@@H](Cc1ccc(O)cc1)C(=O)N1CCC[C@H]1C(=O)N[C@@H](CC(N)=O)C(=O)NCC(=O)N[C@@H](C)C(=O)N[C@@H](CCC(=O)O)C(=O)N[C@@H](CC(=O)O)C(=O)N[C@@H](CCC(=O)O)C(=O)N[C@@H](CO)C(=O)N[C@@H](C)C(=O)N[C@@H](CCC(=O)O)C(=O)N[C@@H](C)C(=O)N[C@@H](Cc1ccccc1)C(=O)N1CCC[C@H]1C(=O)N[C@@H](CC(C)C)C(=O)N[C@@H](CCC(=O)O)C(=O)N[C@@H](Cc1ccccc1)C(=O)O)C(C)C)C(C)C)C(C)C,/,-3%,10%,5%,/,-38%,/,/,
COc1cccc(OC)c1C(=O)Nc1ccc(-c2nc3ncccc3o2)cc1,/,4%,-3%,/,-15%,5%,/,/,
COc1ccc(CCn2c(O)cc3nn(-c4nc5ccccc5s4)c(=O)c-3c2C)cc1,62%,?,-27%,25µM*,-1%,22µM*[quencher],20%[114 µM],-15%,RECQ1 ADP FP=-3%[91.9 µM]
SMILES,GoLoco inh red,TRb SRC2 PPI,BLM inh,RECQ1 inh-1,ERG-DNA inh,TR SRC2 fluor cs,RECQ1 conf,RECQ1 inh-2,others
CN(C)CC(O)Cn1c2ccc(Br)cc2c2cc(Br)ccc21 (configuration not stated),6%,7%,/,-5%,/,-1%,/,/,
CCOc1ccccc1/C=C(\NC(=O)c1ccccc1)C(=O)NCCC(=O)O,10%,-3%,6%,-16%,-3%,-1%,0%,/,RECQ1 ADP FP=2%
COc1cccc(/C=N/Nc2nc3ccccc3n3cnnc23)c1O,13%,-2%,-11%,5µM*,0%,-1%,-5%[114 µM],/,
CC1=Nc2ccccc2/C1=C/c1nc(-c2ccc(C)s2)oc1O,46%,-17%,-7%,?,?,?,/,?,
Cc1ccc2sc(NC(=O)c3ccc4c(c3)OCCO4)nc2c1C,/,-5%,-10%,/,5%,-2%,/,/,
C=C[Si](OCCOC)(OCCOC)OCCOC,/,-3%[201 µM],/,/,/,-2%[201 µM],/,/,
CCCSc1nc(-c2ccc(OC)cc2)cc(-c2ccccc2OC)c1C#N,/,-1%,-7%,/,-4%,-1%,/,/,
CC(=O)c1c(O)cccc1O,/,-17%,3%,-13%,/,?,/,/,
CCN(CC)C(=O)CC(c1ccccc1)c1ccco1 (configuration not stated),6%,1%,-4%,?,7%,-5%,/,?,

# Screening data as filed in PubChem.
